# Shown are actives, neighbours in structure and some others; about 6.7% of the full set was active somewhere.
# C diff HTS – C. difficile growth inhibitors, primary screen, HTS; Clostridium difficile clinical isolate growth, OD600, 24 h; active compounds read low; growth activity, negative = inhibition, % at 16 µg/mL (by protocol); actives 0.25% (n = 86,000);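 active = mean growth activity at or below -80% and every replicate also at or below -80%; inconclusive = mean at or below -80% but some replicate above -80%; inactive = mean growth activity above -80%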;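 note: 0% = DMSO wells and -100% = levofloxacin 16 µg/mL wells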
# Pf Dd2 growth – P. falciparum Dd2 growth inhibitors, primary screen, SYBR Green fluorescence, single dose replicates | 72 h; active compounds read low | activity change, % at 10 µM | actives 2.3% (n = 94,000); in the data active = activity change below about -80%; inconclusive = no clear call, values can overlap the other calls
# T cruzi growth-1 – T. cruzi intracellular proliferation inhibitors, primary screen, cell-based, beta-gal Tulahuen parasites, NIH3T3 host, luminescence; T. cruzi beta-gal in NIH3T3, GalScreen luminescence, 90 h; inhibition, % at 8.34 µM; actives 5.9% (n = 77,000);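 active = mean inhibition above about 93%, with at least 55% of replicates each passing it, limit read from the data, passing the limit was not always enough; inconclusive = only one of those two conditions holds; inactive = neither condition holds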
# T cruzi growth-2 – T. cruzi intracellular proliferation inhibitors, confirmation, cell-based, NIH3T3 host, beta-gal parasite, luminescence, cherry-pick. shares compounds with T cruzi growth-1. T. cruzi beta-gal in NIH3T3, GalScreen luminescence, 90 h. inhibition, % at 8.35 µM. actives 72% (n = 5,600);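 active = mean replicate inhibition above about 95% and at least 55% of replicates individually reaching it, limit read from the data; inconclusive = only one of the two criteria is met; inactive = neither criterion is met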
# T cruzi growth-3 – inhibitors of intracellular T. cruzi replication, confirmation, NIH3T3 host cells, beta-gal parasites, cherry-pick, set 2; inhibition, % at 2.09 µM; actives 21% (n = 5,600); AID 651740, 2012; shares compounds with T cruzi growth-1; T. cruzi beta-gal in NIH3T3, GalScreen luminescence, 90 h;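 active = mean inhibition above about 95%, with at least 55% of replicates also reaching it, limit read from the data; inconclusive = meets just one of the two conditions; inactive = meets neither condition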;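 note: plate controls were neutral control median for no effect and positive control median for full effect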
# 3T3 cytotox – cytotoxicity in mouse NIH/3T3 fibroblasts, confirmation, cytotoxicity control for T. cruzi proliferation inhibitor project, cell-based, cherry-pick, single point. actives 14% (n = 5,600). shares compounds with T cruzi growth-1. cytotoxicity (signal decrease), % at 8.35 µM. NIH/3T3 viability, CellTiter-Glo ATP luminescence, 90 h;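 active = mean signal decrease across replicates above about 35% based on untreated-well scatter, with enough replicates individually passing, limit read from the data; inconclusive = no rule stated though some were filed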;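 note: 0% = median of neutral control wells and 100% = median of positive control wells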
# 3T3 cytotox 2 – NIH/3T3 fibroblast cytotoxicity, confirmation, cytotoxicity control, cell-based, cherry-pick, single point, set 2. shares compounds with T cruzi growth-1. NIH/3T3 viability, CellTiter-Glo ATP luminescence, 90 h. inhibition, % at 24.9 µM. actives 56% (n = 5,600). AID 651744, 2012;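 active = mean loss of cell viability signal at or above a set limit, and enough replicates individually reaching it; inconclusive = meets only the mean limit or only the replicate share; inactive = meets neither condition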;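 note: 0% = median of neutral control wells and 100% = median of positive control wells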
# * hit, by the source's call; ? = inconclusive; / = no result shown.
SMILES,C diff HTS,Pf Dd2 growth,T cruzi growth-1,T cruzi growth-2,T cruzi growth-3,3T3 cytotox,3T3 cytotox 2
C[C@@H]1CN([C@@H](C)CO)C(=O)Cc2cc(NS(C)(=O)=O)ccc2O[C@H]1CN(C)C(=O)Nc1ccc(C(F)(F)F)cc1,-2,17,25,/,/,/,/
COCc1cn(CC[C@H]2CC[C@@H](NC(=O)c3ccc(F)cc3)[C@@H](CO)O2)nn1,-3,4,8,/,/,/,/
CCCN(C)C[C@@H]1Oc2cc(C#Cc3ccc(F)cc3)ccc2S(=O)(=O)N([C@@H](C)CO)C[C@H]1C,4,-17,94*,105*,40,31,106*
COc1ccc(NC(=O)Nc2ccc3c(c2)C(=O)N([C@@H](C)CO)C[C@@H](C)[C@@H](CN(C)Cc2ccccc2)OCCCC[C@@H](C)O3)cc1,-3,-63,92,/,/,/,/
COc1ccc(S(=O)(=O)N(C)C[C@H]2OCCCC[C@@H](C)Oc3ccc(NC(=O)Nc4ccc(F)cc4)cc3C(=O)N([C@@H](C)CO)C[C@@H]2C)cc1,1,-66,?,/,/,/,/
CCN1[C@H](C(=O)OC)[C@@H](CO)[C@@H]2Cn3c(ccc(-c4cccc(C(=O)N(C)C)c4)c3=O)[C@@H]21,4,-19,96*,-38,-44,-12,-14
C[C@@H]1CCCCO[C@H](CN(C)C(=O)C2CCCCC2)[C@H](C)CN([C@@H](C)CO)C(=O)c2cc(NC(=O)Nc3cccc4ccccc34)ccc2O1,-6,-48,?,105*,80,11,22
C[C@@H]1CCCCO[C@@H](CN(C)Cc2ccncc2)[C@H](C)CN([C@H](C)CO)C(=O)c2cc(NS(=O)(=O)c3ccc(Cl)cc3)ccc2O1,-12,6,?,96*,55,-7,-7
COc1ccc(NC(=O)Nc2ccc3c(c2)C(=O)N([C@H](C)CO)C[C@@H](C)[C@@H](CN(C)Cc2ccc4c(c2)OCO4)OCCCC[C@H](C)O3)cc1,12,-72,92,/,/,/,/
C[C@@H]1CN([C@@H](C)CO)S(=O)(=O)c2ccc(-c3ccc(F)cc3)cc2O[C@H]1CN(C)C(=O)Nc1ccc(F)cc1,/,-20,?,93,7,24,56*
C[C@H](CO)N1C[C@H](C)[C@H](CN(C)Cc2ccc(C(=O)O)cc2)Oc2ccc(NS(C)(=O)=O)cc2CC1=O,7,16,28,/,/,/,/
CO[C@H]1CN(C)C(=O)c2ccc(NC(=O)NC(C)C)cc2OC[C@@H](C)N(Cc2ccccn2)C[C@@H]1C,/,-40,100*,60,-42,15,7
C[C@@H]1CN([C@H](C)CO)S(=O)(=O)c2ccc(-c3ccncc3)cc2O[C@@H]1CN(C)Cc1ccc(Oc2ccccc2)cc1,-1,-87*,116*,99*,107*,84*,89*
COc1cccc(C#Cc2ccc([C@H]3[C@H](C#N)N(C(=O)C4CCC4)[C@H]3CO)cc2)c1,0,-25,97*,96*,56,34,63*
CCCC#Cc1ccc([C@@H]2[C@H](C#N)N(C(=O)CN3CCOCC3)[C@H]2CO)cc1,4,18,99*,90,51,-5,13
O=C(Nc1ccccc1F)N[C@H]1CC[C@@H](CCNC(=O)C2CCCCC2)O[C@H]1CO,/,-3,49,/,/,/,/
O=C(C[C@@H]1C[C@@H]2c3cc(NS(=O)(=O)c4ccc(F)cc4)ccc3O[C@@H]2[C@@H](CO)O1)N1CCCCC1,-7,-30,/,/,/,/,/
COc1ccc(NC(=O)N2CC3(C2)CN(C(=O)c2cccnc2)[C@@H](CO)c2[nH]c4cc(OC)ccc4c23)cc1,51,-1,/,/,/,/,/
C[C@H](CO)N1C[C@H](C)[C@H](CN(C)C(=O)Nc2cccc3ccccc23)OCCCC[C@H](C)Oc2ccc(NC(=O)C3CCCCC3)cc2C1=O,2,-78,70,/,/,/,/
C[C@H]1CN([C@@H](C)CO)C(=O)CCCn2cc(nn2)CO[C@@H]1CN(C)C(=O)Nc1cccc(C(F)(F)F)c1,3,-7,28,/,/,/,/
C[C@@H]1CN([C@H](C)CO)C(=O)c2cc(NC(=O)Nc3cccc4ccccc34)ccc2O[C@H]1CN(C)C(=O)Nc1ccc(C(F)(F)F)cc1,-4,-13,77,/,/,/,/
O=C(C[C@@H]1CC[C@H]2[C@@H](COC[C@H](O)CN2CCC(F)(F)F)O1)NCC1CCCCC1,-2,-13,109*,46,13,8,-1
C[C@H]1CN([C@@H](C)CO)C(=O)c2cc(/C=C/c3ccccc3)cnc2O[C@H]1CN(C)Cc1ccccc1,9,-22,62,/,/,/,/
C[C@H]1CN([C@@H](C)CO)C(=O)c2cccc(NC(=O)CCCCCC(=O)Nc3ccccc3N)c2O[C@@H]1CN(C)C,-3,-67,/,/,/,/,/
C[C@H]1CCCCO[C@H](CN(C)Cc2ccncc2)[C@@H](C)CN([C@@H](C)CO)C(=O)c2cc(NS(=O)(=O)c3cccs3)ccc2O1,-2,6,11,/,/,/,/
SMILES,C diff HTS,Pf Dd2 growth,T cruzi growth-1,T cruzi growth-2,T cruzi growth-3,3T3 cytotox,3T3 cytotox 2
CCc1csc(N2[C@H](CO)[C@H](c3ccc(-c4cccc(F)c4)cc3)[C@@H]2C#N)n1,10,23,73,/,/,/,/
C[C@H](CO)N1C[C@H](C)[C@@H](CN(C)C(=O)Nc2ccc3c(c2)OCO3)Oc2ccc(NC(=O)CCCCCC(=O)Nc3ccccc3N)cc2C1=O,2,15,/,/,/,/,/
C[C@@H]1CN([C@@H](C)CO)C(=O)c2cc(NC(=O)C3CCCCC3)ccc2O[C@H]1CN(C)S(=O)(=O)c1ccc(Cl)cc1,-1,4,37,/,/,/,/
C[C@@H]1CN([C@@H](C)CO)C(=O)c2cc(NC(=O)Nc3ccccc3)ccc2O[C@H]1CN(C)Cc1ccc(Oc2ccccc2)cc1,10,-13,58,/,/,/,/
Cc1noc(C)c1S(=O)(=O)Nc1ccc2c(c1)C(=O)N([C@H](C)CO)C[C@@H](C)[C@H](CN(C)C(=O)Nc1cccc3ccccc13)O2,-1,14,-141,/,/,/,/
CCC(=O)Nc1ccc2c(c1)C(=O)N(C)C[C@H](OC)[C@@H](C)CN(C(=O)c1ccncc1)[C@@H](C)CO2,/,7,8,/,/,/,/
C[C@@H]1CN([C@@H](C)CO)C(=O)c2cccc(NC(=O)Nc3ccc(C(F)(F)F)cc3)c2O[C@H]1CN(C)S(=O)(=O)c1cccs1,13,-35,99*,101*,71,33,39*
COc1ccc(-c2ccc3c(c2)[C@H]2[C@H](CCN2C(=O)C2CC2)[C@@H](CO)N3C)cc1,14,-7,82,/,/,/,/
CC(C)C#Cc1ccc2c(c1)O[C@H](CN(C)CC1CCOCC1)[C@H](C)CN([C@@H](C)CO)S2(=O)=O,1,-40,25,/,/,/,/
CN1c2ccc(-c3cccc(C#N)c3)cc2[C@H]2[C@H](CCN2S(=O)(=O)c2ccccc2)[C@@H]1CO,5,-19,94,/,/,/,/

# High-throughput results: PubChem, Broad Institute
